PubChem BioAssay AID2284153 (EPA ToxCast)
The source made the active and inactive calls. Rule for the calls: active = hit-call score of the fitted dose curve at least 0.9, where 1 is the maximum; inactive = score below 0.9.

What follows are compounds tested against Muscarinic acetylcholine receptor M1 (Homo sapiens) (UniProt P11229) (assay: ERF_FR_GPCR_hCHRM1: Eurofins (ERF) G Protein-Coupled Receptor (GPCR) Radioligand Binding LeadHunter Assay for human Muscarinic Acetylcholine Receptor M1 Antagonism, conducted at France lab site).
Muscarinic acetylcholine receptor M1 (Homo sapiens), sequence (P11229 whole entry, looked up): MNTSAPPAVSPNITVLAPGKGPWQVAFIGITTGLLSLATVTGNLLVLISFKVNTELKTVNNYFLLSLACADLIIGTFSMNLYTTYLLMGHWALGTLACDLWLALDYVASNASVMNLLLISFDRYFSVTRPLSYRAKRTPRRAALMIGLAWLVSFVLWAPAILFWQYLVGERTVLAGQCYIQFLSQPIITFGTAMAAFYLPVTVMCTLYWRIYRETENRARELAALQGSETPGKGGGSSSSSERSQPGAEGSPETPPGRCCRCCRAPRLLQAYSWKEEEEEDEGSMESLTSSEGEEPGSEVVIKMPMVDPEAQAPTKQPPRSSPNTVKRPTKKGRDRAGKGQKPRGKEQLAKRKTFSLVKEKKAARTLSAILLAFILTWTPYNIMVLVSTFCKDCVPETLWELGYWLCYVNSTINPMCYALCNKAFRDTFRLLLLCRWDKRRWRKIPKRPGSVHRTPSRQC
Experimental: ERF_FR_GPCR_hCHRM1 is a biochemical, single-readout assay that uses extracted gene-proteins in a cell-free assay. Measurements were taken 1 hour after chemical dosing in a 96-well plate. See M1 Human Acetylcholine (Muscarinic) GPCR Binding (Antagonist Radioligand) Assay, Cerep.ERF_FR_GPCR_hCHRM1 is an assay component calculated from the ERF_FR_GPCR_hCHRM1 assay. It is designed to measure radioligand binding using a type of binding reporter as detected by scintillation counting with radiometry technology.Data from the assay component ERF_FR_GPCR_hCHRM1 was analyzed at the assay endpoint, ERF_FR_GPCR_hCHRM1, in the positive analysis fitting direction relative to DMSO as the negative control and baseline of activity. Using a type of binding reporter, loss-of-signal activity can be used to understand changes in binding as they relate to gene CHRM1. To generalize the intended target to other relatable targets, this assay endpoint is annotated to the gpcr intended target family, where the subfamily is acetylcholine (Muscarinic).
Human cells are incubated for 60 minutes at room temprature with [3H]pirenzepine ligand (2 nM) and pirenzepine as control inhibitor.Test Sample Requirements: Minimum for 1) Screen: 60 ul of 10 mM stock -OR- 1 mg (pre-weighed) for 10 uM final testing. 2) Dose Response: 90 ul of 10 mM stock -OR- 1 mg (pre-weighed) for a top concentration at 10 uM.
With O=C(/C=C/c1ccc(O)cc1)CC(=O)/C=C/c1ccc(O)cc1 the AC50 was 5 µM (active).
